Source: PubChem BioAssay (NCI)
Compounds without any hit were thinned out: in the full panel of roughly 79,000, 15% have a hit. The source made the active and inactive calls. No stated cut-off is given here; in the data, active means growth inhibition above about 70%; inactive means the rest.

Assay: NCI Yeast Anticancer Drug Screen. Data for the rad50 strain (AID 155);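 further: 0% = growth of vehicle-only cultures of the same strain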
Settings: S. cerevisiae rad50 strain growth inhibition; at 100.0 µM; stronger effect = higher value
How it was run: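 A DNA repair-deficient yeast mutant serves as the test organism; compound-induced growth inhibition is calculated against vehicle-treated cells.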

SMILES	growth inhibition
CN(C)c1ccc(C2CC(C)(O)Oc3cc4c(cc32)OCO4)cc1 (stereo not drawn)	40% (inactive)
O=P(NC1CCCCC1)(OCc1ccccc1)OCc1ccccc1	26% (inactive)
COc1oc(C(=O)NC2CCCCC2)c(-c2ccc(Cl)cc2)c1S(=O)(=O)c1ccccc1	78% (active)
C[Si](C)(C)/C=C/CCNC(C#N)c1ccccc1 (stereo not drawn)	92% (active)
CCOc1ccc(NC(=O)C2=C(C)NC(C)=C(C(=O)Nc3ccc(OCC)cc3)C2c2cccc([N+](=O)[O-])c2)cc1	79% (active)
CN(C)CCOC1(Cc2ccc(F)cc2)CCC(C(C)(C)C)CC1 (stereo not drawn)	97% (active)
CC1(C)CC(=O)C(/C=N/c2nc(-c3ccccc3)cs2)=C(O)C1	84% (active)
CC(=O)Nc1ccc2c(c1)Cc1cc(N=C3C=CC(=O)O3)ccc1-2	99% (active)
O=C1C=C(Cl)C(=O)C(c2ccc(Cl)cc2)=C1	97% (active)
CNCCCNc1c2ccccc2nc2cccc([N+](=O)[O-])c12	96% (active)
CCCCCCCCCCCC(O)S(=O)(=O)O (stereo not drawn)	50% (inactive)
CC(C)OC(=O)c1ccc(CCc2cc(O)c(Br)cc2O)cc1	97% (active)
CCc1cc(O)c(Cl)c(C)c1Cl	97% (active)
C(=Nc1ccc(-c2cc(-c3ccccc3)nc3ccc4ccccc4c23)cc1)c1ccccc1	68% (inactive)
CSc1nc(C)c(CCOC(C)=O)c(N=P(c2ccccc2)(c2ccccc2)c2ccccc2)n1	90% (active)
CS(=O)(=O)SCc1ccc([N+](=O)[O-])cc1	97% (active)
COC1=C(OC)C(=O)C(Sc2ccc3ccccc3c2)=CC1=O	83% (active)
COc1nc2c(c(=O)n1C)N=C(c1ccccc1)[C@H](C(CC(=O)c1ccccc1)c1ccccc1)C(c1ccccc1)N2 (stereo partly drawn)	55% (inactive)
Cc1cc(-c2cc(C)c(O)c(C(C)(C)C)c2)cc(C(C)(C)C)c1O	72% (active)

SMILES	growth inhibition
Nc1cc(N)c(N=Nc2cccc3c(S(=O)(=O)O)cccc23)cc1N=Nc1cc([N+](=O)[O-])ccc1O	54% (inactive)
Nc1ccc(F)cc1S	98% (active)
Brc1ccccc1-c1ncc(-c2ccccc2)o1	70% (active)
COc1cc(C2SCC(=O)N2c2ccc(-c3ccc(-n4c(-c5ccccc5)nc5ccccc5c4=O)cc3)cc2)ccc1O (stereo not drawn)	21% (inactive)
Nc1ncnc2c1ncn2C1OC(CO)CC1O (stereo not drawn)	91% (active)
COc1cc(CSc2ccc(O)cc2)cc(O)c1O	6% (inactive)
CCOC(=O)C1N=[N+](c2ccccc2)C(=O)/C1=C\n1c(=S)[nH]c2ccc([N+](=O)[O-])cc21 (stereo not drawn)	7% (inactive)
CNC(=O)OCc1c(COC(=O)NC)c2n(c1C)-c1ccc(OC)cc1CCC2	99% (active)
O=C(NNc1ccccc1)c1ccc(Cl)c(Cl)c1	61% (inactive)
C[C@]12CC[C@H](O)CC1=CC[C@@H]1C2CC[C@]2(C)C(=O)NC(=O)CC12 (stereo partly drawn)	88% (active)
CCCC/C=C/C(C)(C(=O)OCC)C(=O)OCC	19% (inactive)
CCc1c(Cl)c(C)cc(O)c1Cl	94% (active)
O=C(/C=C(/c1ccccc1)N1CCCCC1)c1ccccc1	97% (active)
CCCC(=O)Oc1ccc(/C=N/NC(N)=S)nc1	4% (inactive)
CCc1nc2ccc(NCCN(C)C)c3c(=O)c4ccccc4n1c23	91% (active)
Cc1sc2ccc3ccccc3c2[n+]1C	83% (active)
COc1c(O)c(C=O)c(Br)c(C=O)c1O	86% (active)
Cc1ccc(Cl)cc1NC(=O)OCCN(C)C(=O)Nc1cc(Cl)ccc1C	19% (inactive)
Cc1nc2ccccc2nc1NNc1ccccc1	60% (inactive)
